{
  "source": "the supplement of paper PMC8728848",
  "binders": {"B1": {"name": "Blon2468mut (Bifidobacterium longum) (protein)", "chain": "MTFIKQMMPRYVASMTAGIVAAAMAATCAFAPVANADAVSPTQETIQSTGRHFMVYYRAWRDVTMKGVNTDLPDDNWISMYDIPYGVDVVNIFSYVPSGQEEQAQPFYDKLKSDYAPYLHSRGIKLVRGIDYTGVAVNGFRTFMKEQNKTESEATEADYDAYAKQVIDKYMISVGLDGLDIDMQAHPNDADVKISDNVIRALSKHIGPKSAKPDTTMFLYDTNGSYLNPFKNVAECFDYVAYQQYGSSSDRTARAAADYQPYIGNEFVPGLTFPEEGDMNNRWYDATEPYEESHFYQVASYVREHNLGGMFVYALDRDGRNYDEDLRRIVPSNLLWTKTAIAESEGMALDTAKTAANHYLDRMSLRQVIDDNAASADKARDMVGKAANLYETNKAVLGGDYGEGFSNTYDPTLEAGLLGIDISVLQQQIDKSSEIIGADTAESDAKTALRMARDAAIDGLTGKIYTADQVSAWSQALKAALDATVPVPTPDSTDQNGNRDKVTNHKVQGQPKQLSATGISTDIIVAVGVTLAIAGVALSLSRKLS"}},
  "assay_in_all_cases": "glycan array binding signal (z-score within array); higher = stronger binding",
  "conditions_in_all_cases": "glycan notation: IUPAC condensed, linker removed",
  "key": {"[1]": {"target": "Fuc(a1-2)Gal(b1-3)GlcNAc6S", "outline": "(§1)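 Glycan array data came from 3228 arrays in the Consortium for Functional Glycomics database, and only arrays with an available protein sequence were kept. Glycan names were put into IUPAC-condensed notation, and columns mapping to the same glycan were averaged. The binding signal is a within-array Z-score, averaged across arrays of one protein sequence run at different concentrations or buffers and across linkers. A negative Z-score can be read as non-binding.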"}, "[2]": {"target": "Fuc(a1-2)Gal(b1-3)[Fuc(a1-4)]GlcNAc(b1-2)Man(a1-3)[Fuc(a1-2)Gal(b1-3)[Fuc(a1-4)]GlcNAc(b1-2)Man(a1-6)]Man(b1-4)GlcNAc(b1-4)[Fuc(a1-6)]GlcNAc(b1-4)[Fuc(a1-6)]GlcNAc", "outline": "as §1"}, "[3]": {"target": "Fuc(a1-2)Gal(b1-4)GlcNAc(b1-2)Man(a1-3)[Fuc(a1-2)Gal(b1-4)GlcNAc(b1-2)Man(a1-6)]Man(b1-4)GlcNAc(b1-4)GlcNAc", "outline": "as §1"}, "[4]": {"target": "Fuc(a1-2)Gal(b1-4)GlcNAc(b1-2)[Fuc(a1-2)Gal(b1-4)GlcNAc(b1-4)]Man(a1-3)[Fuc(a1-2)Gal(b1-4)GlcNAc(b1-2)Man(a1-6)]Man(b1-4)GlcNAc(b1-4)GlcNAc", "outline": "as §1"}, "[5]": {"target": "Fuc(a1-2)Gal(b1-4)GlcNAc(b1-3)Gal(b1-4)GlcNAc(b1-2)Man(a1-3)[Fuc(a1-2)Gal(b1-4)GlcNAc(b1-3)Gal(b1-4)GlcNAc(b1-2)Man(a1-6)]Man(b1-4)GlcNAc(b1-4)GlcNAc", "outline": "as §1"}, "[6]": {"target": "Fuc(a1-2)Gal(b1-4)[Fuc(a1-3)]GlcNAc", "outline": "as §1"}, "[7]": {"target": "Fuc(a1-2)Gal(b1-4)[Fuc(a1-3)]GlcNAc(b1-2)[Fuc(a1-2)Gal(b1-4)[Fuc(a1-3)]GlcNAc(b1-4)]Man(a1-3)[Fuc(a1-2)Gal(b1-4)[Fuc(a1-3)]GlcNAc(b1-2)Man(a1-6)]Man(b1-4)GlcNAc(b1-4)GlcNAc", "outline": "as §1"}, "[8]": {"target": "Fuc(a1-2)Gal6S(b1-3)GlcNAc6S", "outline": "as §1"}, "[9]": {"target": "Fuc(a1-2)[Gal(a1-3)]Gal(b1-3)GlcNAc(b1-2)Man(a1-3)[Fuc(a1-2)[Gal(a1-3)]Gal(b1-3)GlcNAc(b1-2)Man(a1-6)]Man(b1-4)GlcNAc(b1-4)[Fuc(a1-6)]GlcNAc", "outline": "as §1"}, "[10]": {"target": "Fuc(a1-2)[Gal(a1-3)]Gal(b1-4)[Fuc(a1-3)]GlcNAc", "outline": "as §1"}, "[11]": {"target": "Fuc(a1-2)[GalNAc(a1-3)]Gal(b1-3)GlcNAc(b1-2)Man(a1-3)[Fuc(a1-2)[GalNAc(a1-3)]Gal(b1-3)GlcNAc(b1-2)Man(a1-6)]Man(b1-4)GlcNAc(b1-4)[Fuc(a1-6)]GlcNAc", "outline": "as §1"}, "[12]": {"target": "Fuc(a1-2)[GalNAc(a1-4)]Gal(b1-4)GlcNAc", "outline": "as §1"}, "[13]": {"target": "Fuc(a1-2)[GalNAc(b1-3)]Gal", "outline": "as §1"}, "[14]": {"target": "Fuc(a1-3)[Gal(b1-4)]GlcNAc(b1-2)Man", "outline": "as §1"}, "[15]": {"target": "Gal(a1-3)Gal(b1-3)GlcNAc(b1-2)Man", "outline": "as §1"}, "[16]": {"target": "Gal(a1-3)Gal(b1-4)[Fuc(a1-3)]GlcNAc", "outline": "as §1"}, "[17]": {"target": "Gal(a1-3)[Gal(a1-4)]Gal(b1-4)GlcNAc", "outline": "as §1"}, "[18]": {"target": "Gal(b1-3)GlcNAc", "outline": "as §1"}, "[19]": {"target": "Gal(b1-3)GlcNAc(b1-2)Man", "outline": "as §1"}, "[20]": {"target": "Gal(b1-3)GlcNAc(b1-2)Man(a1-3)[GlcNAc(b1-4)][Gal(b1-3)GlcNAc(b1-2)Man(a1-6)]Man(b1-4)GlcNAc(b1-4)GlcNAc", "outline": "as §1"}, "[21]": {"target": "Gal(b1-3)GlcNAc(b1-3)Gal(b1-4)GlcNAc(b1-2)Man(a1-3)[Gal(b1-3)GlcNAc(b1-3)Gal(b1-4)GlcNAc(b1-2)Man(a1-6)]Man(b1-4)GlcNAc(b1-4)GlcNAc", "outline": "as §1"}, "[22]": {"target": "Gal(b1-3)GlcNAc(b1-3)Gal(b1-4)GlcNAc(b1-2)[Gal(b1-3)GlcNAc(b1-3)Gal(b1-4)GlcNAc(b1-6)]Man(a1-6)[Gal(b1-3)GlcNAc(b1-3)Gal(b1-4)GlcNAc(b1-2)Man(a1-3)]Man(b1-4)GlcNAc(b1-4)[Fuc(a1-6)]GlcNAc", "outline": "as §1"}, "[23]": {"target": "Gal(b1-3)GlcNAc(b1-3)Gal(b1-4)GlcNAc(b1-3)Gal(b1-4)GlcNAc(b1-2)[Gal(b1-3)GlcNAc(b1-3)Gal(b1-4)GlcNAc(b1-3)Gal(b1-4)GlcNAc(b1-6)]Man(a1-6)[Gal(b1-3)GlcNAc(b1-3)Gal(b1-4)GlcNAc(b1-3)Gal(b1-4)GlcNAc(b1-2)Man(a1-3)]Man(b1-4)GlcNAc(b1-4)[Fuc(a1-6)]GlcNAc", "outline": "as §1"}, "[24]": {"target": "Gal(b1-3)[Fuc(a1-4)]GlcNAc(b1-6)GalNAc", "outline": "as §1"}, "[25]": {"target": "Gal(b1-4)GlcNAc(b1-2)Man(a1-6)[GlcNAc(b1-2)Man(a1-3)]Man(b1-4)GlcNAc(b1-4)GlcNAc", "outline": "as §1"}, "[26]": {"target": "Gal(b1-4)GlcNAc(b1-3)Gal(b1-4)GlcNAc(b1-3)Gal(b1-4)GlcNAc(b1-3)Gal(b1-4)GlcNAc(b1-3)Gal(b1-4)GlcNAc(b1-2)Man(a1-3)[Gal(b1-4)GlcNAc(b1-3)Gal(b1-4)GlcNAc(b1-3)Gal(b1-4)GlcNAc(b1-3)Gal(b1-4)GlcNAc(b1-3)Gal(b1-4)GlcNAc(b1-2)Man(a1-6)]Man(b1-4)GlcNAc(b1-4)[Fuc(a1-6)]GlcNAc", "outline": "as §1"}, "[27]": {"target": "Gal3S(b1-4)[Fuc(a1-3)]Glc6S", "outline": "as §1"}, "[28]": {"target": "Gal6P(b1-4)GlcNAc", "outline": "as §1"}},
  "note": "About 410 targets per protein were measured; listed, in parts, are those with the strongest signals and a random draw of the rest.",
  "data": [
    {"binder": "B1", "values": [
      {"measurement": "glycan array binding signal (z-score)", "setting": "[1]", "result": -0.052},
      {"measurement": "glycan array binding signal (z-score)", "setting": "[2]", "result": -0.074},
      {"measurement": "glycan array binding signal (z-score)", "setting": "[3]", "result": -0.068},
      {"measurement": "glycan array binding signal (z-score)", "setting": "[4]", "result": -0.045},
      {"measurement": "glycan array binding signal (z-score)", "setting": "[5]", "result": 0.003},
      {"measurement": "glycan array binding signal (z-score)", "setting": "[6]", "result": -0.065},
      {"measurement": "glycan array binding signal (z-score)", "setting": "[7]", "result": -0.036},
      {"measurement": "glycan array binding signal (z-score)", "setting": "[8]", "result": 0.078},
      {"measurement": "glycan array binding signal (z-score)", "setting": "[9]", "result": -0.055},
      {"measurement": "glycan array binding signal (z-score)", "setting": "[10]", "result": -0.049},
      {"measurement": "glycan array binding signal (z-score)", "setting": "[11]", "result": -0.036},
      {"measurement": "glycan array binding signal (z-score)", "setting": "[12]", "result": -0.021},
      {"measurement": "glycan array binding signal (z-score)", "setting": "[13]", "result": -0.061},
      {"measurement": "glycan array binding signal (z-score)", "setting": "[14]", "result": -0.022},
      {"measurement": "glycan array binding signal (z-score)", "setting": "[15]", "result": -0.087},
      {"measurement": "glycan array binding signal (z-score)", "setting": "[16]", "result": -0.083},
      {"measurement": "glycan array binding signal (z-score)", "setting": "[17]", "result": 0.009},
      {"measurement": "glycan array binding signal (z-score)", "setting": "[18]", "result": -0.068},
      {"measurement": "glycan array binding signal (z-score)", "setting": "[19]", "result": -0.078},
      {"measurement": "glycan array binding signal (z-score)", "setting": "[20]", "result": -0.042},
      {"measurement": "glycan array binding signal (z-score)", "setting": "[21]", "result": -0.09},
      {"measurement": "glycan array binding signal (z-score)", "setting": "[22]", "result": 0.03},
      {"measurement": "glycan array binding signal (z-score)", "setting": "[23]", "result": 0.124},
      {"measurement": "glycan array binding signal (z-score)", "setting": "[24]", "result": -0.056},
      {"measurement": "glycan array binding signal (z-score)", "setting": "[25]", "result": -0.055},
      {"measurement": "glycan array binding signal (z-score)", "setting": "[26]", "result": -0.046},
      {"measurement": "glycan array binding signal (z-score)", "setting": "[27]", "result": 0.006},
      {"measurement": "glycan array binding signal (z-score)", "setting": "[28]", "result": -0.066}
    ]}
  ]
}
